# In the library only some 3% were active in any assay of this set; here they are far more common.
# sdo1 growth: sdo1-depleted yeast growth rescue; S. cerevisiae sdo1-depleted JHY4D growth rescue, OD600 30 h; active compounds read high; pdr5 snq2 efflux-pump mutant strain; z-score at 10 µM; 0.21% of 140,000 active; AID 817;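 active means z-score above 3 at both the 24 hr and the 30 hr optical density reads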
# INS promoter inh: TRM-6 insulin promoter activity inhibition; TRM-6 cells (human fetal islet line), insulin promoter-eGFP reporter, imaging; reporter expression induced with tamoxifen; inhibition, % at 2 µM; 0.9% of 130,000 active; AID 1273;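 active means inhibition above the mean plus 3 SD, with well images judged a real hit on visual review, cut at about 60% in these data, passing the limit was not always enough; inconclusive means inhibition over the cutoff but images rejected on review; inactive means inhibition not above the cutoff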
# ROMK primary: modulates human ROMK potassium channel activity. 2% of 130,000 active. Tet-inducible ROMK, thallium flux fluorescence; actives lie on both sides. P48048. B-score at 10 µM;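 active means signal ratio slope over the read window, or its plate-corrected B-score, at least 3 SD from the plate mean, either direction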;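 further: B-score of the F/F0 ratio slope over 7 to 12 s after thallium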
# Target sequence (P48048 whole entry, looked up): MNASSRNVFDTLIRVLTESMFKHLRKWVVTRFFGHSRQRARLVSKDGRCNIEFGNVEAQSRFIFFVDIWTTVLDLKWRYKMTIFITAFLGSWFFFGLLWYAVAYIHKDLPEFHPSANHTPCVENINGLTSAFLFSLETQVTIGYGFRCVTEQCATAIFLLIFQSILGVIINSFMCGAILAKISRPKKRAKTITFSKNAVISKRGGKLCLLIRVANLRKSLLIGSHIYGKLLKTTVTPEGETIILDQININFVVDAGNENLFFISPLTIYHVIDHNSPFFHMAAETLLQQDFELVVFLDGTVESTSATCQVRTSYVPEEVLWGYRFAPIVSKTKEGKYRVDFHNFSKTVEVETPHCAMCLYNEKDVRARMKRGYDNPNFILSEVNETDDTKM
# Measles CPE: protection of cells from measles virus; protection (pct of control), % at 4 µM; Measles virus-infected cells, CPE protection, absorbance; 1.5% of 140,000 active; in the data active means protection mostly above about 24%, no sharp cut-off; inactive means mostly below about 26%
# ROMK retest: retested hit modulating human ROMK potassium channel; shares compounds with ROMK primary; normalized thallium flux (F/F0 slope) at 10 µM; 54% of 3,000 active; ROMK thallium flux, fluorescence ratio; active compounds read low;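 active means Flux at 10 µM at least 3 SD below or above vehicle control mean in one or both replicates; inconclusive means no clear call, values can overlap the other calls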
# Hits are given with their value; – = inactive; ? = inconclusive; · = no result given.
SMILES,sdo1 growth,INS promoter inh,ROMK primary,Measles CPE,ROMK retest
CC1(C)CC(Nc2ccc(C(F)(F)F)cc2[N+](=O)[O-])CC(C)(C)N1,·,·,-2.6,·,0.055
COc1cccc(CC2(CO)CCCN(Cc3c(C)cc(C)cc3-n3cccn3)C2)c1 (configuration not stated),·,·,-3.7,·,0.055
O=C(CNC(=O)c1ccco1)NCC(=O)OCc1cccc(Cl)c1,–,–,·,–,·
COc1cccc(/C=N/NC(=O)c2ccccc2N(Cc2ccccc2)S(=O)(=O)c2ccccc2)c1OC,–,–,·,–,·
Cc1cn(Cc2ccccc2Cn2cc(C)c(=O)[nH]c2=O)c(=O)[nH]c1=O,·,·,–,·,·
Cc1ccc2cc(CN(CCCN3CCOCC3)C(c3nnnn3Cc3ccco3)C(C)C)c(=O)[nH]c2c1C (configuration not stated),·,–,–,·,·
COc1cc(/C=N/N=C(N)N)ccc1OCc1ccc(Cl)cc1,·,·,–,·,·
CCc1nnc(NC(=O)Cn2nc(-c3ccccc3OC)ccc2=O)s1,–,–,·,–,·
CC(C)OC(=O)C1CC(C)(O)C(=O)C(C(=O)OC(C)C)C1c1ccc([N+](=O)[O-])cc1 (configuration not stated),·,–,–,·,·
CS(=O)(=O)N(CC(=O)Nc1ccc(F)c(F)c1)c1cccc([N+](=O)[O-])c1,–,·,·,–,·
C=CC#CC1(O)CC(C)[N+](C)(C)CC1C (configuration not stated),·,–,–,·,–
O=S1CCCSC1c1cccnc1 (configuration not stated),–,–,–,–,–
COc1ccc(CC2(CO)CCN(C(C)Cc3ccc(Cl)cc3)CC2)cc1 (configuration not stated),·,·,–,·,·
OC1(c2ccccc2)CCN(Cc2ccccc2)C2CCCCC21 (configuration not stated),–,–,-4.48,–,0.0669
CC(=O)Nc1ccc(NC(=O)CCc2nc3ccccc3c(=O)[nH]2)cc1,·,·,–,·,·
CCCN(CCC)S(=O)(=O)c1ccc(C(=O)N2CCOCC2)cc1,–,·,–,–,·
CCCc1ccc(OCc2ccccc2)c2c(=O)cc(C(=O)OCC)oc12,·,·,–,·,·
Cc1c(C(=O)NCc2cccnc2)oc2ccc(S(=O)(=O)N3CC(C)CC(C)C3)cc12 (configuration not stated),–,–,·,–,·
CSc1nsc(SC)c1C(=O)N1CCN(S(=O)(=O)c2ccc(C)cc2)C1C(C)C (configuration not stated),–,–,-3.5,–,0.064
COc1cc(/C=C2\SC(c3ccccc3)=NC2=O)cc(Cl)c1O,·,·,3.2,·,0.066
Cc1cccc(N2C(N)=C(C#N)C(C#N)(C#N)C2c2ccccc2)c1 (configuration not stated),–,·,·,–,0.056
Cc1cccc(OCCCC(=O)N2CCCc3ccccc32)c1C,–,–,–,–,·
CCCS(=O)(=O)N1CCC(C(=O)NCCCN2CCC(Cc3ccccc3)CC2)CC1,–,–,-4.3,–,–
COc1ccccc1CN(Cc1cc2cc(C)cc(C)c2[nH]c1=O)Cc1nnnn1CC1CCCO1 (configuration not stated),–,·,-4.1,–,0.066
Nc1c(N2CCCCC2)c2ccccc2oc1=O,·,–,–,·,·
SMILES,sdo1 growth,INS promoter inh,ROMK primary,Measles CPE,ROMK retest
Nc1[nH]nc2c1NN(c1ccc(Cl)cc1Cl)N2,–,·,–,–,·
Cc1cc(C)n(/N=C/c2ccc(C(C)C)cc2)c(=O)c1C#N,–,–,–,–,·
Cn1c(=O)c2c(ncn2CC(N)=O)n(C)c1=O,–,–,–,–,·
COC(=O)[C@H](Cc1ccccc1)NC(=O)NCc1cccs1,–,–,·,–,·
COc1ccc(C(=O)Nc2ncc3c(n2)CC(c2ccco2)CC3=O)cc1 (configuration not stated),–,·,-6.5,–,–
CN(/C=C1/C(=O)CNC1=O)CCO,·,–,–,·,·
N#C/C(=C\c1cn(-c2ccccc2)nc1-c1cc2ccccc2o1)c1nc2ccccc2[nH]1,–,–,-3.51,–,0.0484
COCc1cc(C)nc(SCC[N+](C)(C)CC(=O)Nc2cccc(C(F)(F)F)c2)c1C#N,·,–,-2.6,·,0.059
NC(=S)c1cc2cc(Cl)ccc2oc1=O,·,·,–,·,·
CCN(CC)S(=O)(=O)c1ccc(OC)c(NC(=O)CSc2cc(C)ccc2C)c1,–,–,-3.24,–,0.0566
O=P(c1ccccc1)(c1ccccc1)C(O)c1ccco1 (configuration not stated),–,–,2.24,–,–
Cc1ccc(/C=C(\C#N)C(=O)NCCN2CCOCC2)cc1,·,–,-3.2,·,0.06
CCc1ccc(O)c(N=Cc2cccc(C)c2O)c1,–,–,·,–,·
CCCC(C(=O)NCc1ccco1)N(C(=O)CNS(=O)(=O)c1ccccc1)c1ccccc1OC (configuration not stated),–,·,-4.2,–,0.058
COc1ccc(C(=O)Sc2nncc3ccccc23)cc1,·,–,–,·,·
CC(=O)NCCOc1cccc(OCCNC(C)=O)c1,–,–,–,–,·
CC1(C)NC(=O)N(CC(O)COc2cc3ccccc3cc2C(=O)N2CCCCC2)C1=O (configuration not stated),–,·,–,–,·
CN(C)c1ccc(/C=C2\CCC/C(=C\c3ccccc3)C2=O)cc1,–,–,·,–,?
C[n+]1c2n(c3ccccc31)N=C(c1cc(C(C)(C)C)c(O)c(C(C)(C)C)c1)CS2,·,–,-5.5,·,0.039
C=CCSc1nnc(C)c(/C=C/Nc2ccc(Cl)cc2)n1,·,·,-2.99,·,0.0461
CN(C)c1ccc(N=C/C=C2/N(C)c3ccccc3C2(C)C)cc1,–,·,·,–,0.054
COc1cc(-c2nnc(SCc3cccnc3)n2C)cc(OC)c1O,–,–,–,–,·
CCCN1C(=O)c2cc(C(=O)Nc3ccc(OC)cc3OC)ccc2C1Nc1ccc(OC)cc1OC (configuration not stated),·,·,-3.7,·,?
Cc1oc(-c2cccc(Br)c2)[n+]([O-])c1C,·,–,–,·,·
CC(C)COP(=O)(OCC(C)C)C(O)c1ccc(N(C)C)cc1 (configuration not stated),·,·,–,·,·
SMILES,sdo1 growth,INS promoter inh,ROMK primary,Measles CPE,ROMK retest
CC(=O)Nc1ccc(S(=O)(=O)NCCCN2CCN(Cc3ccccc3)CC2)cc1Cl,·,·,-13,·,–
CC(=O)Nc1ccc(S(=O)(=O)N2CCN(Cc3cccc([N+](=O)[O-])c3)CC2)cc1,·,·,–,·,·
Cc1cccc2sc(NC(=O)CCn3cccc3)nc12,·,·,–,·,·
C[c-]1[c-](C)[c-](C)[c-](C)[c-]1C.[Fe].c1cc2nccc(N3CCCC3)[c-]2c1 (configuration not stated),·,·,·,·,0.048
CCOC(=O)n1c(SCC(N)=O)nc2ccccc21,–,–,·,–,·
COc1cccc(CNCCc2c[nH]c3ccccc23)c1OCc1ccccc1,–,·,·,–,0.059
O=C(O)/C=C/c1cn(-c2ncc(C(F)(F)F)cc2Cl)c2ccccc12,–,–,·,–,·
O=C(COc1ccccc1)NNC(=S)NC(=O)c1ccc(Cl)cc1Cl,–,–,·,–,·
COc1ccc(C2NC(=O)NC(O)(C(F)(F)F)C2C(=O)c2ccc(C)cc2)cc1 (configuration not stated),–,·,·,–,·
CCCCNc1c(N)n(CC(C)C)c(=O)[nH]c1=O,·,·,–,·,·
CC(C)(C)c1nnc(NC(=O)c2cc(-c3ccccc3)nc3ccccc23)s1,–,–,·,–,·
CCOC(=O)N1CCN(CC(O)COc2ccccc2C(C)C)CC1 (configuration not stated),–,–,–,–,·
